Compound activity (PubChem BioAssay)
Only some compounds are listed: those with a hit (about 2.6% of all), similar ones and a draw of the others.
p53ts 32C tox: kills p53ts cells at the permissive temperature; H1299-p53A138V at 32C, ATP luminescence viability, 24 h; Potency, µM (top dose mostly 46.1 µM), most hits filed as cytotoxic; 130,000 compounds, 0.93% hits; also: nearly all actives have a fitted effect of over 55% in size
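ATP-content luminescence (ATPlite) read-out after 24 h compound exposure at 32C in H1299-p53A138V cells (600/well). Tested up to 46 uM. Normalized to DMSO (0%) and 100 uM tamoxifen (100% killing); Hill-fit AC50.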
p53ts 39C kill: kills p53ts cells at the nonpermissive temperature; H1299-p53A138V viability at 39C, ATP luminescence, 24 h; AID 902; 130,000 compounds, 1.5% hits; Potency, µM (top dose mostly 46.1 µM), usual class: cytotoxic; also: nearly all actives have a fitted effect of over 55% in size
FLuc inh: inhibitors of firefly luciferase; P08659; purified firefly luciferase, luminescence, 8 min; Potency, µM (titrated, usually from 57.1 µM), hits mostly inhibitors; 72,000 compounds, 2.2% hits; AID 411; also: nearly all actives have a fitted effect of over 40% in size
Target sequence (P08659 whole entry, looked up): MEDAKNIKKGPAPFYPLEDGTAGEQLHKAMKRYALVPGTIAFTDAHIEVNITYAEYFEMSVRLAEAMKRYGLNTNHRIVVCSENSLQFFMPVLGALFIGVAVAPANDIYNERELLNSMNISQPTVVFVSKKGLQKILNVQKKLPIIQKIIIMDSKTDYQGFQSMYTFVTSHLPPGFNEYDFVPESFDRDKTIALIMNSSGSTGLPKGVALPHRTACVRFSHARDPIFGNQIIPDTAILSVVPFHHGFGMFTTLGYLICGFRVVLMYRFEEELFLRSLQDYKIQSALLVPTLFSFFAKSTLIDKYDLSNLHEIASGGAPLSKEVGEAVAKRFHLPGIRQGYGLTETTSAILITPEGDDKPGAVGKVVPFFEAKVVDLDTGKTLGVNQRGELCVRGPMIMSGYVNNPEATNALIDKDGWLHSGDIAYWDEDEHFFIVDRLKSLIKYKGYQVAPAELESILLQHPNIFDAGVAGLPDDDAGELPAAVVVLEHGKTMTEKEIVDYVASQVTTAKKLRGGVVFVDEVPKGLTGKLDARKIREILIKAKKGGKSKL
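Inhibition of light generation by firefly luciferase from ATP and luciferin was profiled with concentration-response curves per sample, ATP held at 10 uM within the enzyme's linear range. Plates were read by luminescence after an 8-minute ambient incubation.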
Numbers stand for hits; ! = not confirmed by another sample; [ ] = another dose, or the depositor's remark. Calls follow the shape of the dose curve; as a rule, active = well fitted curve in the direction sought with a large enough effect; inconclusive = small, poorly fitted or top-dose-only effect, or another doubt; inactive = no such curve, though single readings can be large; an effect the other way counts as inactive or inconclusive.

Cc1ccc(-c2cn3ccc(C)cc3n2)cc1 was read as p53ts 32C tox 0.5µM and p53ts 39C kill 0.63µM.
For CCn1c(CN2CCOCC2)nc2cc(NC(=O)c3ccc([N+](=O)[O-])cc3)ccc21 the results were p53ts 32C tox inactive and p53ts 39C kill inactive.
Screening O=C(NC1=NCCS1)c1ccc(-c2ccc(Cl)cc2)o1 returned p53ts 32C tox inconclusive, p53ts 39C kill inconclusive and FLuc inh 7.9µM.
Screening Cc1ccc(CNS(=O)(=O)c2cc(C(=O)Nc3cccc(C(F)(F)F)c3)ccc2F)cc1 returned p53ts 32C tox inactive and p53ts 39C kill 13µM.
`O=S1(=O)C=C(Sc2nnc(-c3ccccc3)o2)c2ccccc21` gave p53ts 32C tox 13µM, p53ts 39C kill inconclusive and FLuc inh inactive.
`COc1c(O)cc2oc3cc(O)c(CC=C(C)C)c(O)c3c(=O)c2c1CC=C(C)C` gave p53ts 32C tox 10µM!, p53ts 39C kill 32µM and FLuc inh inactive[11.4 µM].
CCOC(=O)c1ccc(N=c2sc(C(=O)OC)cc(=O)n2CCCN2CCOCC2)cc1 was read as p53ts 32C tox inactive, p53ts 39C kill inactive and FLuc inh inactive.
`COc1ccc(-c2cn3c(n2)sc2cc(C(=O)Nc4cc(OC)cc(OC)c4)ccc23)cc1` gave p53ts 32C tox inactive and p53ts 39C kill inactive.
Screening O=C(Nc1ccc2nc(-c3ccco3)[nH]c2c1)c1ccco1 returned p53ts 32C tox 7.9µM, p53ts 39C kill 16µM and FLuc inh 13µM.
For Cn1ccc2cc3c(cc21)CCN3C(=O)Nc1cccnc1 the results were p53ts 32C tox 10µM, p53ts 39C kill 10µM and FLuc inh 25.1µM!.
Screening COc1ccc(CCNC(=O)c2ccc(Cn3c(=O)c4ccccc4n(Cc4cccc(F)c4)c3=O)cc2)cc1OC returned p53ts 32C tox inactive and p53ts 39C kill inconclusive.
`CCOc1ccc(NC(=O)CN2C(=O)C(c3ccccc3)=NC23CCC(C)CC3)cc1` (centres undefined) gave p53ts 32C tox inactive and p53ts 39C kill inactive.
Cc1cc(C)cc(-n2cnc3cc(C(=O)NC4CCCCCC4)ccc32)c1 was read as p53ts 32C tox inactive and p53ts 39C kill inactive.
Screening O=C(CCC(=O)N1Cc2ccccc2Oc2ncccc21)NCc1ccccc1Cl returned p53ts 32C tox inactive and p53ts 39C kill inactive.
For CCNC(=O)c1cnc2sc(N3CCCCCC3)nn2c1=O the results were p53ts 32C tox inactive and p53ts 39C kill inactive.
For CC(C)(C)C1CCc2onc(C(=O)NC3CCCC3)c2C1 (centres undefined) the results were p53ts 32C tox inactive, p53ts 39C kill inactive and FLuc inh inactive.
For O=C(CSc1nc(=O)n(Cc2ccco2)c2c1CCC2)Nc1cccc(F)c1 the results were p53ts 32C tox inactive and p53ts 39C kill inactive.
For O=C(Nc1ncc(Cc2ccccc2)s1)C1CCCO1 (centres undefined) the results were p53ts 32C tox inconclusive, p53ts 39C kill inconclusive and FLuc inh 10µM.
`CC(C)OCc1cc(CN2CCN(c3cccc(C(F)(F)F)c3)CC2)c(O)c2ncccc12` gave p53ts 32C tox inactive and p53ts 39C kill 15.8µM.
`COc1cccc(C(=O)NC2=NCCS2)c1` gave p53ts 32C tox 16µM, p53ts 39C kill inconclusive and FLuc inh 16µM.
`CCOC(=O)Nc1ccc(C(=O)Oc2ccccc2)c(O)c1` gave p53ts 32C tox inactive, p53ts 39C kill inactive and FLuc inh inactive.
Screening Cc1oc(-c2ccccc2F)nc1CSCC(=O)NCc1ccccc1 returned p53ts 32C tox inactive and p53ts 39C kill inactive.
Cc1ccc(NC(=O)c2noc3c2CCCCC3)cc1C was read as p53ts 32C tox inactive, p53ts 39C kill inactive and FLuc inh inconclusive.
CC(C)(C)n1ncc2c(=O)n(CC(=O)c3ccccc3)cnc21 was read as p53ts 32C tox inactive, p53ts 39C kill inconclusive and FLuc inh inactive.
Screening Fc1cc2nc(-c3ccncc3)[nH]c2cc1F returned p53ts 32C tox inactive, p53ts 39C kill inactive and FLuc inh inactive.
For CCOc1ccc(C(=O)c2cn(CC(=O)Nc3ccc(Cl)cc3)c3cc4c(cc3c2=O)OCCO4)cc1 the results were p53ts 32C tox inactive and p53ts 39C kill inactive.
`COc1cccc(NC(=O)C2CCN(S(=O)(=O)c3c(C)noc3C)CC2)c1` gave p53ts 32C tox inactive and p53ts 39C kill inactive.
Screening O=C(Nc1cnc2ccccc2c1)N1CCOCC1 returned p53ts 32C tox inactive, p53ts 39C kill inactive and FLuc inh inactive.
`COc1ccc(-c2cccc(NS(=O)(=O)c3ccc(NC(C)=O)cc3)c2)nn1` gave p53ts 32C tox inactive and p53ts 39C kill inactive.
`Clc1ccc(-c2noc(COc3ccccc3)n2)cc1` gave p53ts 32C tox inactive, p53ts 39C kill inactive and FLuc inh inactive.
Screening c1ccc(CSc2ncn(-c3ccccc3)n2)cc1 returned p53ts 32C tox inactive, p53ts 39C kill inactive and FLuc inh inconclusive.
CCN(CC)CCCNC(=O)c1ccc2c(c1)N(Cc1c(F)cccc1Cl)C(=O)c1ccccc1S2 was read as p53ts 32C tox inactive and p53ts 39C kill 13µM.
For Cc1ccc(C)c(-c2nc3ccc(N)cc3[nH]2)c1 the results were p53ts 32C tox inactive, p53ts 39C kill inactive and FLuc inh inactive.
CCCC[C@@H]1C[C@H]1[C@@H](NP(=O)(c1ccccc1)c1ccccc1)c1ccccc1OC was read as p53ts 32C tox inconclusive and p53ts 39C kill 25µM.
Screening COc1cccc(NCc2cccn2-c2nnc(N3CCC(C)CC3)s2)c1 returned p53ts 32C tox inactive and p53ts 39C kill inactive.
Cn1c(=O)c2[nH]c(/N=N\N3CCN(CCO)CC3)nc2n(C)c1=O was read as p53ts 32C tox inactive[9.22 µM], p53ts 39C kill inactive[9.22 µM] and FLuc inh inactive[11.4 µM].
Screening CCc1ccc(S(=O)(=O)NCc2ccc3c(c2)CCN3C(=O)c2ccc(C)cc2)cc1 returned p53ts 32C tox inactive and p53ts 39C kill inactive.
CCOC(=O)c1cnc(SCc2ccccc2)nc1N was read as p53ts 32C tox inactive, p53ts 39C kill inactive and FLuc inh 16µM.
`COCc1cc(CN2CCCC2)c(O)c2ncccc12` gave p53ts 32C tox inactive, p53ts 39C kill inconclusive and FLuc inh inactive.
For CC1(C)O[C@H]2[C@@H](O1)[C@@H](C(=O)Nc1ccccc1C(F)(F)F)O[C@@H]1OC(C)(C)O[C@@H]12 the results were p53ts 32C tox inactive and p53ts 39C kill inactive.
`CC(=O)N1c2ccc(S(=O)(=O)N3CCCCCC3)cc2CC1C(=O)NCc1ccccc1` (centres undefined) gave p53ts 32C tox inactive and p53ts 39C kill inactive.
Nc1ccc2nc(-c3cc(Cl)c(N)c(Cl)c3)[nH]c2c1 was read as p53ts 32C tox 14µM and p53ts 39C kill inconclusive.
Screening CCOC(=O)c1c(C)oc2c1c(C(c1cccnc1)N1CCN(C)CC1)c(O)c1ccccc12 (centres undefined) returned p53ts 32C tox inactive, p53ts 39C kill inactive and FLuc inh inactive.
For N#Cc1c(-c2ccccc2)no[n+]1[O-] the results were p53ts 32C tox inconclusive, p53ts 39C kill 16µM and FLuc inh inactive.
Screening CC(O)/C=C/c1ccc2ccccc2n1 (centres undefined) returned p53ts 32C tox 25µM, p53ts 39C kill inconclusive and FLuc inh inactive.
COc1cc(C)c(C)cc1S(=O)(=O)Nc1cccc(-c2ccc(N3CCOCC3)nn2)c1 was read as p53ts 32C tox inactive and p53ts 39C kill inactive.
O=C(NCc1nc2ccccc2[nH]1)c1ccco1 was read as p53ts 32C tox inactive, p53ts 39C kill inactive and FLuc inh inactive.
For CCOc1ccccc1N1CCN(Cc2cccc(OC)c2O)CC1 the results were p53ts 32C tox inactive, p53ts 39C kill inactive and FLuc inh inactive.
